# This is one part of a sample in which hits are shown more often than they occur.
# Giardia FBPA inh: Giardia lamblia aldolase inhibition | Potency, µM (doses to about 59.6 µM), for inactives: at the highest dose activity, negative = inhibition, most hits filed as inhibitors | A8B2U2 | hit rate 0.71% among 290,000 | purified Giardia FBPA; also: potency is read from the fitted curve at half-maximal effect; % is scaled to controls: 0 for no effect and ±100 for the full control effect; nearly all actives have a fitted effect of over 55% in size
#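 Giardia FBPA (40 nM reagent) was preincubated 10 min at RT with compound (up to 57.5 uM final), then substrate plus GAPDH/TPI/NAD/arsenate coupling system with diaphorase/resazurin was added; resorufin fluorescence (525/598 nm) was read after 20 min.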
# Sm TGR inh: S. mansoni TGR enzyme inhibition | hit rate 3% among 360,000 | purified TGR, DTNB reduction, TNB absorbance 405 nm | Potency, µM (top dose mostly 114 µM), for the others: at the top dose activity change, negative = inhibition, usual class: inhibitors | Q962Y6; also: potency is read from the fitted curve at half-maximal effect; % is scaled to controls: 0 for no effect and ±100 for the full control effect; nearly all actives have a fitted effect of over 60% in size
#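 First, TGR (20 nM dispensed) and NADPH were mixed with compound. Second, a 15 min room-temperature incubation followed. Third, further NADPH and then DTNB were added to start the reaction. Finally, TNB absorbance was monitored kinetically.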
# LmPK inhibitor: LmPK (Leishmania mexicana) enzyme inhibition | AID 1721 | hit rate 0.37% among 290,000 | purified LmPK, Kinase-Glo ATP luminescence, 1 h | Potency, µM (series often up to 57.5 µM), for the others: at the highest dose activity change, negative = inhibition, hits mostly inhibitors; also: potency is read from the fitted curve at half-maximal effect; % is scaled to controls: 0 for no effect and ±100 for the full control effect
# Target sequence (Q27686 whole entry, looked up): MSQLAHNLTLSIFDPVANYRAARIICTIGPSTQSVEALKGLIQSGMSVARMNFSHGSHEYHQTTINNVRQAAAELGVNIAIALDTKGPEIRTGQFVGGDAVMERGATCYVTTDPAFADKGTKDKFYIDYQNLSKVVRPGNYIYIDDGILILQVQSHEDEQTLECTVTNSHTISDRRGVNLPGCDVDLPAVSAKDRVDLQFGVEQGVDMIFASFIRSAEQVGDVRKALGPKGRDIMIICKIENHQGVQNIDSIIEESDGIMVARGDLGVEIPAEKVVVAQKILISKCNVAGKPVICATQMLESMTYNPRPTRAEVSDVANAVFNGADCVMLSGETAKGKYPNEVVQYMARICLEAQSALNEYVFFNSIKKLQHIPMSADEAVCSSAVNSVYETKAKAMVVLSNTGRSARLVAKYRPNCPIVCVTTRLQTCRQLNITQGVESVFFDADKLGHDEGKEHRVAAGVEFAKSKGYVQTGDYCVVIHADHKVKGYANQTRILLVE
#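 ATP generated from ADP (0.1 mM) and PEP (0.5 mM) by 0.1 nM LmPK over 1 h at room temperature (pH 7.2 imidazole buffer) was detected by coupled luciferase luminescence. Values were normalized to uninhibited and no-enzyme wells.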
# Tb PYK inh: inhibitors of Trypanosoma brucei pyruvate kinase; TbPYK enzyme, Kinase-Glo Plus ATP luminescence, 45 min; Potency, µM (top dose mostly 76.8 µM), for the others: top-dose activity, negative = inhibition, most hits filed as inhibitors; hit rate 0.12% among 410,000; also: potency is read from the fitted curve at half-maximal effect; % is scaled to controls: 0 for no effect and ±100 for the full control effect; nearly all actives have a fitted effect of over 50% in size
#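 Glycolytic pyruvate kinase of T. brucei was incubated with substrate, test compound and 130 uM ADP for 45 minutes at room temperature. Luminescent Kinase-Glo Plus signal was measured after 10 minutes.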
# CHX counter: counter-screen for Shiga toxin inhibitors: cycloheximide protein synthesis inhibition. max response, %. cell reporter, cycloheximide protein synthesis inhibition counterscreen. hit rate 12% among 300,000. AID 2314; in the data active = max response mostly above about 13%, no sharp cut-off; inactive = mostly below about 14%; also: read at 38.3 µM for the half of the compounds with a filed dose; 0% is about no effect
# Shiga inhibitor: inhibitors of Shiga toxin in Vero cells | Vero cells, Shiga toxin protein synthesis inhibition reporter | inhibition, % at 38.7 µM | hit rate 9.2% among 290,000 | AID 2315; in the data active = inhibition mostly above about 28%, no sharp cut-off; inactive = mostly below about 43%; also: 0% is about no effect
# An asterisk follows results filed as active; u = inconclusive; x = no result given; ! = not active in a repeat; [ ] = another dose, or the depositor's remark. Unless noted, calls follow the shape of the dose curve; as a rule, active = well fitted curve in the direction sought with a large enough effect; inconclusive = small, poorly fitted or top-dose-only effect, or another doubt; inactive = no such curve, though single readings can be large; an effect the other way counts as inactive or inconclusive.
SMILES,Giardia FBPA inh,Sm TGR inh,LmPK inhibitor,Tb PYK inh,CHX counter,Shiga inhibitor
Nc1[nH]c(N=NC(=O)c2ccccc2O)c2ccccc12,u,1%,-12%,2%,58*,81*
O=C(N/N=C1\CCCc2ccccc21)c1ccc([N+](=O)[O-])cc1,-5%,-8%,6%,1%,11,39
Fc1ccccc1NC(=S)Nc1ccc(Br)cc1,1%,50µM*,-6%,-4%,17*,18*
CC(=O)n1cc([C@@H]2C=C(C(=O)Nc3ccccc3)O[C@H](OCCCCO)C2)c2ccccc21,-8%,-20%,-2%,1%,12,24*
COc1ccc(Cn2c(-c3ccco3)nc3c(c(=O)c4ccccc4n3C)c2=O)cc1,-5%,50µM*,0%,-6%,1,-6
O=C1NC(c2cccnc2)Nc2sc3c(c21)CCCC3 (configuration not stated),-21%,45µM*,0%,-18%,33*,61*
COc1cccc(NC(=O)c2ocnc2C)c1,0%,2%,u,-13%,25*,63*
Nc1cc(Cl)ccc1C(=O)OCC(=O)NCc1cccs1,x,x,x,-6%,x,x
COC(=O)c1ccc(OC(=O)c2ccccn2)cc1,u,1%,-16%,-4%,6,6
CCN(CC)CC(O)CNc1ccnc2c(Cl)ccc(Cl)c12 (configuration not stated),x,x,x,-3%,x,x
CCc1ccc2nc(N)sc2c1,-4%,9%,-12%,-1%,39*,75*
CCOC(=O)C1CCN(C(=O)CSc2n[nH]c(-c3ccc(OC)cc3)n2)CC1,x,-4%,x,-4%,x,x
C/C=C/C=C/C(=O)N1CC2(CC(c3cccc(NC(=O)/C=C/C)c3)=NO2)C[C@@H]1C(N)=O (some centres not stated),-5%,u,0%,-26%,-1,-3
CC(NC(=O)c1cccnc1)C(=O)O (configuration not stated),4%,10%,-5%,0%,2,0
COCC1C2CC[C@H]3C(OCc4ccc(OC)cc4)OC[C@]4(C)[C@H]3C2=C(CN4C(=O)OC(C)(C)C)[C@H](C)C1COC (some centres not stated),-11%,x,x,x,x,x
Cc1cc(/C=N/NC(N)=S)c(C)n1-c1ccc(Br)cc1,-12%,-23%,5%,-6%,8,-8
Cc1ccc(S(=O)(=O)CC(CN2CCOCC2)N2CCOCC2)cc1 (configuration not stated),6%,x,-2%,-4%,-1,-6
O=c1nccc(N/N=C/c2ccccc2O)[nH]1,5%,11%,-14%,u,27*,31
Fc1ccc(N2CCN(c3ncnc4c3nc3n4CCCC3)CC2)cc1,x,u,x,-2%,x,x
O=C(c1cccc(F)c1)N1CCC2(CC1)CCN(c1ncccn1)CC2,5%,x,x,5%,x,x
COCCn1c(C)cc(C(=O)COC(=O)c2ccccc2Br)c1C,-11%,-9%,-24%,-21%,-3,-12
CCCNC(=O)CN1C(=O)CSc2ccc(S(=O)(=O)N3CCC(C)CC3)cc21,x,4%,x,-9%,x,x
COc1cccc(NC(=O)c2cc(=O)c3ccccc3o2)c1,10%,-8%,2%,-7%,19*,47*
CCOC(=O)Cc1csc(NC(=O)/C=C/c2ccccc2Cl)n1,-8%,5%,1%,0%,38*,71*
C/C(=C\c1ccccc1)C(=O)Nc1nccs1,0%,0%,-7%,0%,49*,152*
SMILES,Giardia FBPA inh,Sm TGR inh,LmPK inhibitor,Tb PYK inh,CHX counter,Shiga inhibitor
N/C(=N\OC(=O)c1cccc(Cl)c1)c1ccncc1,1%,0%,-4%,4%,39*,59*
COc1cccc(-c2nnc(NC(=O)c3cccc(F)c3)o2)c1,-11%,3%,5%,2%,-2,-5
COc1ccc(CCC(=O)Nc2nc3ccccc3[nH]2)cc1OC,-3%,0%,11%,2%,-4,-3
CCC1CC(=O)CCN1S(=O)(=O)c1ccc(C)cc1 (configuration not stated),x,x,x,4%,x,x
Cc1ccc(C)c(NC(=S)NNC(=O)c2csc(C)c2C)c1,10%,-2%,-6%,-7%,18*,22*
O=C(NC1CCCCC1)c1cc2cc(Br)ccc2o1,-7%,u,0%,1%,58*,76*
O=C(/C=C/c1ccccc1)Nc1cccnc1Oc1ccccc1F,-2%,16%,4%,5%,62*,76*
CCCc1ccc2oc(C(=O)N(C)Cc3ccn[nH]3)c(C)c2c1,7%,-3%,8%,-6%,48*,65*
COc1ccc(-n2ncc3c(NCCCN4CCOCC4)ncnc32)cc1,-3%,4%,-9%,u,41*,83*
CCCc1c(C(=O)NNc2ccccc2OC)cnn1-c1ccccc1,-20%,-33%,-3%,-1%,23*,41*
Cc1cccc(C)c1NC(=O)COC(=O)c1c2c(nc3ccccc13)/C(=C\c1ccc3c(c1)OCO3)CCC2,-2%,6%,0%,2%,18*,44*
CCc1ccc(-n2c(CCC(=O)O)ccc2-c2ccc(F)cc2)cc1,x,u,x,-4%,x,x
O=C(Nc1ccc(S(=O)(=O)N2CCCC2)cc1)c1ccc([N+](=O)[O-])o1,x,x,x,0%,x,x
COc1ccc(NC(=O)c2[nH]c(C)c(C(C)=O)c2C)cc1,-9%,-1%,-2%,-17%,42*,79*
O=C(CSc1nc2ncccc2[nH]1)NCc1ccccc1,-10%,-2%,3%,1%,16*,6
Cc1cccc(C)c1NC(=S)/C(=C(\[O-])c1cccs1)[n+]1ccccc1,u,-18%,-1%,1%,-1,-11
Cc1c(C(=O)O/N=C(\N)c2ccccn2)cccc1[N+](=O)[O-],1%,-3%,u,-16%,22*,28
CSc1cccc(NC(=S)N2CCC(N(C)C(C)C)CC2)c1,1%,-29%,10%,-2%,-2,-17
O=C1CN(C(=S)NC(=O)c2ccc(-c3ccccc3)cc2)CCN1,u,2%,-5%,-22%,15*,62
COc1cc(-c2oc3cc(O)cc(O)c3c(=O)c2O)ccc1O,4%,x,x,x,48*!,49*
CC(C)CNC(=O)C1(C)CCCN1C(=O)c1ccncc1 (configuration not stated),x,x,x,-5%,x,x
CC(C)C1C(=O)N(S(C)(=O)=O)[C@H]2CCN(C(=O)/C=C/CN3CCCCC3)[C@@H]12 (some centres not stated),-3%,x,x,x,4,-6
CCC(=O)N1CCN(c2ccccc2NC(=S)NC(=O)c2cccc([N+](=O)[O-])c2)CC1,-5%,-28%,-2%,-7%,-4,-5
O=C(CN(c1ccccc1)S(=O)(=O)c1ccccc1)NCCSCc1ccco1,0%,0%,-3%,-3%,-2,7
